Over roughly 4,500 sequences, “log2 normalized fluorescence” has its median near -0.34; the highest 2% begin near 3.3. This is one part of a sample in which the highest values are shown more often than they occur.

Sequence of MAX:MAX (p21) (P61244 other isoform, or with tags, fused parts or gaps): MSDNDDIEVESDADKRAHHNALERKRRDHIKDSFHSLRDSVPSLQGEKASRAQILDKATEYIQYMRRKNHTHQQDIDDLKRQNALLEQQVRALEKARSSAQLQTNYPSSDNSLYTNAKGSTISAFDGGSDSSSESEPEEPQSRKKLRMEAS

The assay has as its target MAX:MAX (p21) (human, UniProt P61244-2 1-151). Kind of assay: protein-binding microarray (anti-MAX antibody); PBM: 15 mM Tris-HCl pH 7.5, 100 mM KCl, 0.075% NP40, 7.5 mM beta-mercaptoethanol, 375 ng/ul BSA, 8 ng/ul poly(dA-dT):(dA-dT), 550 ng complex, 60 min, room tempe; high values mean tight binding. Conditions: protein: recombinant; tags: 6xHis; chain copies: 2; label: 3' end of printed strand (linker) attached to glass slide; dsDNA, one strand shown. The gist of the method: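 A custom Agilent glass array held ~5000 unique 12-nt sequences in triplicate spots, made double-stranded by primer extension. His-tagged human MYC:MAX or MAX:MAX dimers (550 ng, produced in E. coli) were applied for 60 min at room temperature in Tris-KCl buffer, pH 7.5, with NP40, BSA and poly(dA-dT) competitor. Anti-MAX and secondary antibodies detected bound protein, with scanning at 543 nm, and binding is given as log2 normalized fluorescence.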
Regarding “CCGGCTGAAAGATGGTATTAATAGCTAAGATTACTATATCGACG”, the binding signal is -0.31 log2 normalized fluorescence. The result for “CCGGCTGAGATCACGTATTAATAGCTAAGATTACTATATCGACG” reads 0.425 log2 normalized fluorescence. The result for “CCGGCCAACACGTGGTATTAATAGCTAAGATTACTATATCGACG” reads 3.22 log2 normalized fluorescence; that for “CCGGCTGAGACTCCGTATTAATAGCTAAGATTACTATATCGACG”, -0.692 log2 normalized fluorescence; that for “CCGGCTGAAGACGGGTATTAATAGCTAAGATTACTATATCGACG”, -0.654 log2 normalized fluorescence. The same measure for “CCGGCCGGCACGTGGTATTAATAGCTAAGATTACTATATCGACG”: 3.27 log2 normalized fluorescence.

Consider “CCGGCAGACACGTGGTGTTAATAGCTAAGATTACTATATCGACG”, for which the binding signal was 3.28 log2 normalized fluorescence. The result for “CCGGCTGAAGGCAAGTATTAATAGCTAAGATTACTATATCGACG” reads -0.39 log2 normalized fluorescence; that for “CCGGCATACACGTGGTATTAATAGCTAAGATTACTATATCGACG”, 3.25 log2 normalized fluorescence; that for “CCGGCTGATGGGTAGTATTAATAGCTAAGATTACTATATCGACG”, -0.121 log2 normalized fluorescence. For “CCGGCTGAGTGGCTGTATTAATAGCTAAGATTACTATATCGACG”, the binding signal was 0.1 log2 normalized fluorescence. The same measure for “CCGGCTTACGCGTGGTATTAATAGCTAAGATTACTATATCGACG”: 3.27 log2 normalized fluorescence. The result for “CCGGCGTACACGTGGTATTAATAGCTAAGATTACTATATCGACG” reads 3.3 log2 normalized fluorescence. As for “CCGGCAGACACGTGTTATTAATAGCTAAGATTACTATATCGACG”, the binding signal is 3.42 log2 normalized fluorescence. In the case of “CCGGCTGAACAATCGTATTAATAGCTAAGATTACTATATCGACG”, the binding signal was -0.744 log2 normalized fluorescence. The same measure for “CCGGCTGACGGCCCGTATTAATAGCTAAGATTACTATATCGACG”: -0.704 log2 normalized fluorescence. The result for “CCGGCTGAATGTGGGTATTAATAGCTAAGATTACTATATCGACG” reads 0.753 log2 normalized fluorescence; that for “CCGGCTGACATGTGGTTTTAATAGCTAAGATTACTATATCGACG”, 2.98 log2 normalized fluorescence; that for “CCGGCTGAACCCTGGTATTAATAGCTAAGATTACTATATCGACG”, -0.595 log2 normalized fluorescence. The result for “CCGGCTGACACGTTGTTTTAATAGCTAAGATTACTATATCGACG” reads 3.22 log2 normalized fluorescence; that for “CCGGCTGACACGTGATATTAATAGCTAAGATTACTATATCGACG”, 3.05 log2 normalized fluorescence.

With “CCGGCTGACACCGTGTATTAATAGCTAAGATTACTATATCGACG”, the binding signal was 1.72 log2 normalized fluorescence. The same measure for “CCGGCTGCCGCGTGGTATTAATAGCTAAGATTACTATATCGACG”: 3.21 log2 normalized fluorescence; for “CCGGCTGACACGCCATATTAATAGCTAAGATTACTATATCGACG”: 2.41 log2 normalized fluorescence.

“CCGGCTGCCACGTGCGATTAATAGCTAAGATTACTATATCGACG”: the binding signal is 3.47 log2 normalized fluorescence.

For “CCGGCCGACGCGTGGTATTAATAGCTAAGATTACTATATCGACG”, the binding signal is 3.33 log2 normalized fluorescence.

As to “CCGGCTGACACGTGGTATTAATAGCTAAGATTACTATATCGACG”, the binding signal was 3.19 log2 normalized fluorescence. As for “CCGGCTGCCACGTGATATTAATAGCTAAGATTACTATATCGACG”, the binding signal is 3.13 log2 normalized fluorescence. The result for “CCGGCTGACACGTGTGCTTAATAGCTAAGATTACTATATCGACG” reads 3.4 log2 normalized fluorescence; that for “CCGGCTGACACGTGCTATTAATAGCTAAGATTACTATATCGACG”, 3.17 log2 normalized fluorescence; that for “CCGGCTGATATTGCGTATTAATAGCTAAGATTACTATATCGACG”, -0.611 log2 normalized fluorescence. With “CCGGCTGAGTCACTGTATTAATAGCTAAGATTACTATATCGACG”, the binding signal is -0.498 log2 normalized fluorescence. The result for “CCGGCACGCACGTGGTATTAATAGCTAAGATTACTATATCGACG” reads 3.29 log2 normalized fluorescence.

With “CCGGCTAGCACGTGGTATTAATAGCTAAGATTACTATATCGACG”, the binding signal was 3.44 log2 normalized fluorescence. The result for “CCGGCTGACACGTGCGTTTAATAGCTAAGATTACTATATCGACG” reads 3.25 log2 normalized fluorescence. The same measure for “CCGGCTGCCATGTGGGATTAATAGCTAAGATTACTATATCGACG”: 3.34 log2 normalized fluorescence; for “CCGGCTGAGGACTTGTATTAATAGCTAAGATTACTATATCGACG”: -0.44 log2 normalized fluorescence; for “CCGGCTGAATAAGCGTATTAATAGCTAAGATTACTATATCGACG”: -0.651 log2 normalized fluorescence. The result for “CCGGCTGACACGTGACCTTAATAGCTAAGATTACTATATCGACG” reads 3.18 log2 normalized fluorescence; that for “CCGGCCGACACGGCGTATTAATAGCTAAGATTACTATATCGACG”, 0.94 log2 normalized fluorescence. “CCGGCCGACACCTGTTATTAATAGCTAAGATTACTATATCGACG”: the binding signal was 2.63 log2 normalized fluorescence. The result for “CCGGCTGACAAGTTGTATTAATAGCTAAGATTACTATATCGACG” reads -0.304 log2 normalized fluorescence; that for “CCGGCTTAAACGTGTTATTAATAGCTAAGATTACTATATCGACG”, 2.7 log2 normalized fluorescence. On to “CCGGCTTACACGTGGGATTAATAGCTAAGATTACTATATCGACG”, for which the binding signal was 3.12 log2 normalized fluorescence. The same measure for “CCGGCTGAACTCATGTATTAATAGCTAAGATTACTATATCGACG”: 1.71 log2 normalized fluorescence; for “CCGGCTTTCACTTGGTATTAATAGCTAAGATTACTATATCGACG”: -0.636 log2 normalized fluorescence; for “CCGGCTGAGTTACGGTATTAATAGCTAAGATTACTATATCGACG”: -0.516 log2 normalized fluorescence. The same measure for “CCGGCTGAGGAGAGGTATTAATAGCTAAGATTACTATATCGACG”: -0.732 log2 normalized fluorescence; for “CCGGCTGAGTGTCGGTATTAATAGCTAAGATTACTATATCGACG”: -0.348 log2 normalized fluorescence; for “CCGGCTGATGGTAGGTATTAATAGCTAAGATTACTATATCGACG”: 0.124 log2 normalized fluorescence.

As for “CCGGCGTGCACGTGGTATTAATAGCTAAGATTACTATATCGACG”, the binding signal is 3.47 log2 normalized fluorescence. The same measure for “CCGGCTGACCATCTGTATTAATAGCTAAGATTACTATATCGACG”: 1.1 log2 normalized fluorescence. The same measure for “CCGGCTGACACGTGAGCTTAATAGCTAAGATTACTATATCGACG”: 3.09 log2 normalized fluorescence.

For the origin of these results see PMC5515408, “Sequence-specific DNA binding by MYC/MAX to low-affinity non-E-box motifs”.
